Test results reported in PubChem BioAssay (NCATS).
Several values for one entry are separate records, joined by “and”; a condition that tells them apart may be missing. Equal values may be shown once. Results filed as inconclusive are left out. Activity calls are given as the source filed them. Unless noted, calls follow the shape of the dose curve; as a rule, active = well fitted curve in the direction sought with a large enough effect; inconclusive = small, poorly fitted or top-dose-only effect, or another doubt; inactive = no such curve, though single readings can be large; an effect the other way counts as inactive or inconclusive.

Tests used:
[1] = target: Bile acid receptor (Homo sapiens) (UniProt Q96RI1); experiment: qHTS assay for small molecule antagonists of farnesoid X receptor signaling (AID 588526; calls by dose curve; also: % is scaled to controls: 0 for no effect and ±100 for the full control effect)
Chain of Bile acid receptor (Homo sapiens) (Q96RI1 whole entry, looked up): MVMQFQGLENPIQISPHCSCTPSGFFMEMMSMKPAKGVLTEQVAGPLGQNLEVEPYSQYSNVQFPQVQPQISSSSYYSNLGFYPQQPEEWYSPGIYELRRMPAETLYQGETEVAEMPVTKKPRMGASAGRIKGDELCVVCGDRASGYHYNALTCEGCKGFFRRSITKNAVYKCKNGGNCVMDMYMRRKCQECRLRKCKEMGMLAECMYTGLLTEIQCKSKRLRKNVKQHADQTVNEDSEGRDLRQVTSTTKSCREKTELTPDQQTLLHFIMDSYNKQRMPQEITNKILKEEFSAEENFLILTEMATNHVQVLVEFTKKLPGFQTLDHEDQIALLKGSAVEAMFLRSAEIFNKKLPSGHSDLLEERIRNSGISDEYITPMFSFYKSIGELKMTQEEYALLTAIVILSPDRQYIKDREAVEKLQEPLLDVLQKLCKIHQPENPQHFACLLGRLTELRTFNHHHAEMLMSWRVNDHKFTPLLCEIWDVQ
Outline: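 Beta-lactamase reporter antagonist mode: HEK293T FXR-UAS-bla cells, titrated compound, CDCA stimulation, 16 h 37 C, CCF4 dye 2 h RT. Data normalized to CDCA 50 uM and DMSO; Hill-fit IC50.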

[2] = qHTS assay for small molecule antagonists of peroxisome proliferator-activated receptor delta signaling (AID 588535); settings: HEK293T PPARd-UAS-bla, beta-lactamase FRET ratio, 18 h; 460 nm channel;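 also: cells co-treated with a PPAR-delta agonist as stimulator during compound exposure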
Outline: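 Antagonist-mode qHTS using GeneBLAzer PPAR-delta-UAS-bla HEK293T cells; compound exposure 18 hrs at 37 C over a titration. Ratiometric CCF4 fluorescence at 460/530 nm; concentration-response points fitted to the Hill equation.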

[3] = target: Vitamin D3 receptor (Homo sapiens) (UniProt P11473); experiment: qHTS assay for small molecule agonists of vitamin D receptor signaling (AID 588543; calls by dose curve;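 also: 0% = DMSO basal and 100% = reference agonist control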)
Chain of Vitamin D3 receptor (Homo sapiens) (P11473 whole entry, looked up): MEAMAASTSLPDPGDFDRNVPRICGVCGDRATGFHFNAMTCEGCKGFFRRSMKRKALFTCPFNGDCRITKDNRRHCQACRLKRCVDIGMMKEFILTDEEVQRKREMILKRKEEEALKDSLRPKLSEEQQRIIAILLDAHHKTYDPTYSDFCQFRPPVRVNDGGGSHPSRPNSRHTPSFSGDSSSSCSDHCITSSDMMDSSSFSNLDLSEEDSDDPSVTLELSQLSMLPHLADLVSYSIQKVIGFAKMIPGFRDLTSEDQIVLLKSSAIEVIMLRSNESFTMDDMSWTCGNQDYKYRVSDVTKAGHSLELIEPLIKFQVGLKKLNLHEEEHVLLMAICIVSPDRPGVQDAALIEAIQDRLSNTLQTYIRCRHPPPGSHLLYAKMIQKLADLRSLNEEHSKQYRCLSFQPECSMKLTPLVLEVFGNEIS
Outline: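 qHTS in agonist mode: compound titrations stimulate a VDR-driven β-lactamase reporter in HEK293T cells over 16 h at 37 °C. Response normalized to 50 nM 1α,25-dihydroxyvitamin D3 = 100%, DMSO = 0%; Hill fitting gives EC50 and maximal response.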

[4] = qHTS assay for small molecule agonists of retinoid X receptor alpha signaling (AID 588544; calls by dose curve;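 as to activation: 0% = DMSO basal wells and 100% = reference agonist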); settings: HEK293T RXRa-UAS-bla, beta-lactamase reporter, 18 h; 530 nm emission
[5] = target: Retinoic acid receptor RXR-alpha (Homo sapiens) (UniProt P19793); experiment: as above
Chain of Retinoic acid receptor RXR-alpha (Homo sapiens) (P19793 whole entry, looked up): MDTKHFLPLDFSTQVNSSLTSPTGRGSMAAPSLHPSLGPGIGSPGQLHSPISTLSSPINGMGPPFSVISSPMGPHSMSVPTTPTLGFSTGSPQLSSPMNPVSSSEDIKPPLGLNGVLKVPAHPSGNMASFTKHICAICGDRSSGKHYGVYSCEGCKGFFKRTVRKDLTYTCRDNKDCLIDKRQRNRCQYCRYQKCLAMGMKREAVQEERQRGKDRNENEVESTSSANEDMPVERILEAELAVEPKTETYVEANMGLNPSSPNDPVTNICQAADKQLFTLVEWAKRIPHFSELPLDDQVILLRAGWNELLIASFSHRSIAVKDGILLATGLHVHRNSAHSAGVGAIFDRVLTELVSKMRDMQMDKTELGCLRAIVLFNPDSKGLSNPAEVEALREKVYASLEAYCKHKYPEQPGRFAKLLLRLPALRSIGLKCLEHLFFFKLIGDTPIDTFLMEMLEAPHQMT

[6] = target: Thyroid hormone receptor beta (Homo sapiens) (UniProt P10828); experiment: qHTS assay for small molecule agonists of thyroid hormone receptor beta signaling (AID 588545; calls by dose curve;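 also: 0% = DMSO only and 100% = 10 nM T3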)
Chain of Thyroid hormone receptor beta (Homo sapiens) (P10828 whole entry, looked up): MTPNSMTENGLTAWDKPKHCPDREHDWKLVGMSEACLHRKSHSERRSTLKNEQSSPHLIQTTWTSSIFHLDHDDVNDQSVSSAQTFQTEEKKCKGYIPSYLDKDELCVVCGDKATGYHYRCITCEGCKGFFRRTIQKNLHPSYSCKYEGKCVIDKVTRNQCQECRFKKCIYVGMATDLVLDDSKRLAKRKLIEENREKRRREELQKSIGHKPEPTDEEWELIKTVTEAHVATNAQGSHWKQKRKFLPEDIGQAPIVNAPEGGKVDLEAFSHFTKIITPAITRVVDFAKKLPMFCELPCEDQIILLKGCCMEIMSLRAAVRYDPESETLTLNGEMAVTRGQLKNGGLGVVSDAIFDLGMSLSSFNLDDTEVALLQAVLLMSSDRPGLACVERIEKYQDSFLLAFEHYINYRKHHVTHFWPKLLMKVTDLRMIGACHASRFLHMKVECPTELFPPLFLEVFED
Outline: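 Stimulation of a TR-driven beta-lactamase reporter was quantified in GripTite HEK 293 cells. Compound series ran for 18 hrs; curves were normalized to T3 and DMSO controls and fitted to yield EC50.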

[7] = qHTS assay for small molecule antagonists of retinoid X receptor alpha signaling (AID 588546; active = well fitted inhibition curve with a large enough effect in the signal ratio, with a control signal flat, not every such curve was filed as active; the % refers to the signal ratio;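 also: cells stimulated with 9-cis-retinoic acid as agonist; % is scaled to controls: 0 for no effect and ±100 for the full control effect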); settings: HEK293T RXRa-UAS-bla, beta-lactamase ratio, antagonist mode; measured here: W530 green channel, cytotoxicity proxy
Outline: (§1)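 Beta-lactamase reporter inhibition, read as CCF4 fluorescence ratio (ex 405, em 460/530 nm) after 2 h at RT. HEK293T UAS-bla cells, 2500/well, were stimulated with 9-cis-RA at 500 or 100 nM final alongside test compound for 18 h at 37 C.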

[8] = target: Retinoic acid receptor RXR-alpha (Homo sapiens) (UniProt P19793); experiment: as above; settings: HEK293T RXRa-UAS-bla, beta-lactamase ratio, antagonist mode
Outline: as §1

[9] = target: Thyroid hormone receptor beta (Homo sapiens) (UniProt P10828); experiment: qHTS assay for small molecule antagonists of thyroid hormone receptor beta signaling (AID 588547; active = well fitted inhibition curve with a large enough effect in the signal ratio, with a control signal flat, not every such curve was filed as active; the % refers to the signal ratio;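 also: cells stimulated with 0.4 nM T3 agonist during compound exposure; series mostly up to about 77 µM; % is scaled to controls: 0 for no effect and ±100 for the full control effect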); settings: TR-UAS-bla HEK293, beta-lactamase ratio, antagonist mode, 18 h
Outline: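 Inhibition of T3-driven (0.4nM final) beta-lactamase reporter activity was measured over 0.59 nM to 92 uM compound after 18 h at 37 C. The cells were GripTite HEK293 TR-UAS-bla in charcoal/dextran-stripped serum, with CCF4 ratio read-out and IC50 from Hill fits.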

[10] = target: Voltage-gated inwardly rectifying potassium channel KCNH2 (Homo sapiens) (UniProt Q12809); experiment: qHTS Assay for Small Molecule Inhibitors of the Human hERG Channel Activity (AID 588834);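 also: lower thallium flux fluorescence means stronger hERG block; nearly all actives have a fitted effect of over 50% in size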; also: potency is read from the fitted curve at half-maximal effect
Chain of Voltage-gated inwardly rectifying potassium channel KCNH2 (Homo sapiens) (Q12809 whole entry, looked up): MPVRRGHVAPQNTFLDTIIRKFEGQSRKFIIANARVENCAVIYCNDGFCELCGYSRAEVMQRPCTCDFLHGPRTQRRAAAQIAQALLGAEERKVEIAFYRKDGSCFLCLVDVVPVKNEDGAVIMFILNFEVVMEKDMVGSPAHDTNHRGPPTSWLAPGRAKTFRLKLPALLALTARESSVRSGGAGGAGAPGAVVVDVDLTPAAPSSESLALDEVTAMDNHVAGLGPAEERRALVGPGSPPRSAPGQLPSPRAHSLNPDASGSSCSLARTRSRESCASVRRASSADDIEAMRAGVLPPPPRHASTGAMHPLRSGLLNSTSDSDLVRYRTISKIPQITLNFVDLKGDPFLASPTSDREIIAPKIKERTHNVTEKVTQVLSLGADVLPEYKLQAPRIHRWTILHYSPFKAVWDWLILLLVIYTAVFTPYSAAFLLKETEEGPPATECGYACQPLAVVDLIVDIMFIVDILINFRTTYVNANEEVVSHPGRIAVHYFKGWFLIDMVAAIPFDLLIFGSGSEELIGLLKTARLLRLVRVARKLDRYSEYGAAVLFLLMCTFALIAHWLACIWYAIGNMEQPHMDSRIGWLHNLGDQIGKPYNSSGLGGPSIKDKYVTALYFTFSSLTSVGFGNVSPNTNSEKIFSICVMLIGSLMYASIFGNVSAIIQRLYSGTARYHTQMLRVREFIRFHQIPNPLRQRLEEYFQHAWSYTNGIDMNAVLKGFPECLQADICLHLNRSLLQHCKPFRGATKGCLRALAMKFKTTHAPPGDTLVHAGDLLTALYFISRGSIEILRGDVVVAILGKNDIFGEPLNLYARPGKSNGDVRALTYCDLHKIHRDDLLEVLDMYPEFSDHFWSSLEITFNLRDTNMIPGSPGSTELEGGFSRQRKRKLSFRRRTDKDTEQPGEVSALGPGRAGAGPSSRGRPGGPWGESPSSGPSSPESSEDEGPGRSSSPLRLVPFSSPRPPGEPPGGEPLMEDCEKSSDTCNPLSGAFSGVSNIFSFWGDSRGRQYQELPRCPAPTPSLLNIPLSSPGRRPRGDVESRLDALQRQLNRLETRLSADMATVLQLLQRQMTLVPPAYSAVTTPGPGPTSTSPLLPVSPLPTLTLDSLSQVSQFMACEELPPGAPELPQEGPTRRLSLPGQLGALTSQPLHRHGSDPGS
Outline: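 Cells were infected with hERG-BacMam virus for 4 hrs at room temperature, grown overnight, then seeded at 2000/well. After dye loading and roughly 10 min compound treatment, thallium influx was triggered and fluorescence recorded.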

[11] = target: Luciferin 4-monooxygenase (Photinus pyralis) (UniProt P08659); experiment: Biochemical firefly luciferase enzyme assay for NPC (AID 624030); also: nearly all actives have a fitted effect of over 70% in size; also: potency is read from the fitted curve at half-maximal effect
Chain of Luciferin 4-monooxygenase (Photinus pyralis) (P08659 whole entry, looked up): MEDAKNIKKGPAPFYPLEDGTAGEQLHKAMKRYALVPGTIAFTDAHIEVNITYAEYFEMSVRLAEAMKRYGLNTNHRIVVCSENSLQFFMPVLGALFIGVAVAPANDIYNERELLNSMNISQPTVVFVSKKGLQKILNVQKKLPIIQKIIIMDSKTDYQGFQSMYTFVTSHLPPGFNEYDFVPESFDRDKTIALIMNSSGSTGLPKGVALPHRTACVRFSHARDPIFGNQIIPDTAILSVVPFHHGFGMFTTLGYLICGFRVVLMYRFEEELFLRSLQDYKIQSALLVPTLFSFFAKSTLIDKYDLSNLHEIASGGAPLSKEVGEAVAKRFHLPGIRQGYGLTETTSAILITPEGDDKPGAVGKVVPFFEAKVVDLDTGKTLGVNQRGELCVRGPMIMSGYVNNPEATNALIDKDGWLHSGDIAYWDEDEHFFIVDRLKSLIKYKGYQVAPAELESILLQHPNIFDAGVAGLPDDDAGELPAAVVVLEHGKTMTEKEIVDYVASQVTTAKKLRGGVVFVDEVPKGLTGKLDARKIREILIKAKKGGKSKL
Outline: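 Direct inhibition of firefly luciferase enzyme (10 nM final, 50 mM Tris Acetate) assessed by luminescence within 5 minutes. Percent activity scaled between DMSO and PTC124 positive control, with concentration-effect curves classified by fit quality and response.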

[12] = S16 Schwann cell viability assay (CellTiter-Glo assay) (AID 624031);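 also: cellular ATP luminescence as a viability measure; series mostly up to about 58 µM; plate controls were DMSO-treated cells for no effect and cell-free wells for full effect; nearly all actives have a fitted effect of over 70% in size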
Outline: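 Native S16 rat Schwann cells, 500-750 cells/well in DMEM with 10% FBS, dosed with compound after overnight culture and incubated 24h at 37 degree Celsius/5% CO2. Viability by CellTiter-Glo luminescence; % activity normalized to no-cell wells and DMSO-treated cells.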

[13] = S16 Schwann cell PMP22 intronic element firefly luciferase assay (AID 624032); also: nearly all actives have a fitted effect of over 30% in size; also: potency is read from the fitted curve at half-maximal effect
Outline: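 Luciferase reporter of PMP22 intronic-element expression in stably transfected S16 rat Schwann cells, read by ONE-Glo luminescence after 24 h compound exposure at 37 C. Activity scaled between DMSO (0%) and positive-control PTC124; concentration-effect curves quality-classified.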

[14] = S16 Schwann cell PMP22 intronic element beta-lactamase assay (AID 624044; calls by dose curve; also: nearly all actives have a fitted effect of over 15% in size; also: potency is read from the fitted curve at half-maximal effect)
Outline: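 Beta-lactamase reporter under a PMP22 intronic regulatory element in stable S16 rat Schwann cells; 24 h compound exposure. 460 nm blue signal normalized between DMSO (0%) and potassium clavulanate, with 535 nm FRET tracking viability; curves classed by r2 and response.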

[15] = qHTS of Trypanosoma Brucei Inhibitors: LOPAC Validation (AID 624147); also: 0% is about no effect
Outline: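 Luminescent Kinase-Glo Plus end-point after 45 min room-temperature reaction of T. brucei pyruvate kinase started with 130 uM ADP (final). Buffer TEA 50 mM pH 7.2 with KCl, MgCl2, BSA, Tween-20; titration-based qHTS with fitted concentration-effect curves.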

[16] = target: Peroxisome proliferator-activated receptor gamma (Homo sapiens) (UniProt P37231); experiment: qHTS assay for small molecule agonists of peroxisome proliferator-activated receptor gamma signaling (AID 588536; active = well fitted curve in the direction sought with a large enough effect in the signal ratio, with a control signal flat, not every such curve was filed as active; the % refers to the signal ratio;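 also: 0% = DMSO basal wells and 100% = rosiglitazone at 2 µM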)
Chain of Peroxisome proliferator-activated receptor gamma (Homo sapiens) (P37231 whole entry, looked up): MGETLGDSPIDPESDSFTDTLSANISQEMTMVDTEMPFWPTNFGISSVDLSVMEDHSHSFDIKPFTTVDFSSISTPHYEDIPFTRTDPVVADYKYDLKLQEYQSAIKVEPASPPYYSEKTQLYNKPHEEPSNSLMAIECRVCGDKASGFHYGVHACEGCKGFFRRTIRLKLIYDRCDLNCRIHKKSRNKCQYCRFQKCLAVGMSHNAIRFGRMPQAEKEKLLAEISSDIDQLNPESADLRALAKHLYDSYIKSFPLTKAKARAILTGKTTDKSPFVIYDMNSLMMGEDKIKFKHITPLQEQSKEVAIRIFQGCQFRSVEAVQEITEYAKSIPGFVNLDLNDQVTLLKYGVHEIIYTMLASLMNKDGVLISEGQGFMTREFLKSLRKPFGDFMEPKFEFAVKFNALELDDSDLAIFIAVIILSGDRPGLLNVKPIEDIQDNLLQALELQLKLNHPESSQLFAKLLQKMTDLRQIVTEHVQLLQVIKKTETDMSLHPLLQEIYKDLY
Outline: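 This is an agonist-mode beta-lactamase reporter assay in HEK293 PPAR-gamma-UAS-bla cells with 1% charcoal/dextran FBS. Compound titrations ran 16 h at 37 C before CCF4 detection. EC50 and efficacy are Hill fits scaled to 2 uM rosiglitazone (100%) and DMSO basal.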

[17] = target: Peroxisome proliferator-activated receptor gamma (Homo sapiens) (UniProt P37231); experiment: qHTS assay for small molecule antagonists of peroxisome proliferator-activated receptor gamma signaling (AID 588537; active = well fitted inhibition curve with a large enough effect in the signal ratio, with a control signal flat, not every such curve was filed as active; the % refers to the signal ratio;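 also: reporter cells co-stimulated with 50 nM rosiglitazone agonist during compound treatment; % of control where 0% means no effect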)
Outline: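 Cell-based beta-lactamase assay; GW9662 served as the antagonist control. Stimulation used rosiglitazone, final 50 nM, 16 h, 37 C.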

[18] = target: Glutaminase kidney isoform, mitochondrial (Homo sapiens) (UniProt O94925); experiment: qHTS for Inhibitors of Glutaminase (GLS): LOPAC Validation (AID 624146);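 also: glutamate product detected by oxidase and peroxidase coupled Amplex red fluorescence gain; series mostly up to about 46 µM; % is scaled to controls: 0 for no effect and ±100 for the full control effect; nearly all actives have a fitted effect of over 60% in size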
Chain of Glutaminase kidney isoform, mitochondrial (Homo sapiens) (O94925 whole entry, looked up, canonical isoform): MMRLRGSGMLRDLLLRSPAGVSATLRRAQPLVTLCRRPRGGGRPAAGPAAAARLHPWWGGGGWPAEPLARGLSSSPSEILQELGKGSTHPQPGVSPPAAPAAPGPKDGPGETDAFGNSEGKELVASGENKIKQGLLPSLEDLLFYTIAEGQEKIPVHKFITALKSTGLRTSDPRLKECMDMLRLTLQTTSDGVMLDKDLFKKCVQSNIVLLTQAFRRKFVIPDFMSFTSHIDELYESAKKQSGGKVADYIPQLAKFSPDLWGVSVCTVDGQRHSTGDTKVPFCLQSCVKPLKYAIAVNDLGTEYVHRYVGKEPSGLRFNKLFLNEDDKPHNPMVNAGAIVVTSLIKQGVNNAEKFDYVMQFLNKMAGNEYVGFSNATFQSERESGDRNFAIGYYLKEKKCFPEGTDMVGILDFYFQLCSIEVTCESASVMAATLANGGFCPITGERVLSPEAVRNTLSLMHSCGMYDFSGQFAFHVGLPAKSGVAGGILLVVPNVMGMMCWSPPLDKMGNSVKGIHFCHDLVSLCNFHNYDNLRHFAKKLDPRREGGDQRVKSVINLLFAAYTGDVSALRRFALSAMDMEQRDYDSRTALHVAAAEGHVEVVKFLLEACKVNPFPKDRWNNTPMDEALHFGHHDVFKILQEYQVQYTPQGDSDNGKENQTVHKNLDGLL
Outline: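 Two-point fluorescence kinetic (t0, 30 min RT) for hKGA; glutamate detected via glutamate oxidase–HRP–Amplex Red. Substrate: 1 mM L-glutamine solution; buffer 45 mM KH2PO4, pH 8.2.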

[19] = target: Androgen receptor (Homo sapiens) (UniProt P10275); experiment: qHTS assay for small molecule agonists of androgen receptor signaling (AID 588515; active = well fitted curve in the direction sought with a large enough effect in the signal ratio, with a control signal flat; the % refers to the signal ratio; also: % is scaled to controls: 0 for no effect and ±100 for the full control effect); settings: AR-UAS-bla HEK293, beta-lactamase ratio, agonist 16 h; stronger effect = higher value
Outline: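 Stimulation of an AR-responsive β-lactamase reporter in GripTite HEK293 cells was measured after 16 h compound exposure at 37 °C, via CCF4 fluorescence after 2 h RT. EC50 from Hill fits, normalized to R1881 at 30 nM.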

CCOC(=O)c1ccc(O)cc1
3.41%: max response [4]
-7.61%: max response [7]
inactive: outcome [1] | outcome [3] | outcome [5] | outcome [6] | max response [8] 4.29% | activity change % (negative = inhibition) [9] -5.55% | Potency [10] | Potency [11] | Potency [12] | Potency [13] | Potency [14]
-12.7%: max response [2]

CN(C)CCC=C1c2ccccc2CCc2ccccc21
10%: max response [2]
inactive: outcome [3] | outcome [5] | outcome [6] | Potency [11] | outcome [15]
20%: max response [4]

C[C@]12C[C@H](O)[C@H]3[C@@H](CCC4=CC(=O)CC[C@@]43C)[C@@H]1CC[C@@H]2C(=O)CO
57.2%: max response [2]
inactive: outcome [1] | outcome [16] | outcome [17] | outcome [5] | outcome [6] | max response [8] 9.95% | activity change % (negative = inhibition) [9] -13.1% | Potency [10] | Potency [11] | Potency [12] | Potency [13] | Potency [18] | outcome [15]
12.2%: max response [7]
2.39% and 24.9%: max response [4]

CC1=C(/C=C/C(C)=C/C=C/C(C)=C/C(=O)O)C(C)(C)CCC1
53.7% and 67%: max response [2]
active: Potency [11] 32.2 µM
inactive: outcome [17] | outcome [3] | outcome [6] | activity change % (negative = inhibition) [9] 3.37% | Potency [12] | Potency [13] | outcome [15]

Cc1cc(CC(=O)O)n(C)c1C(=O)c1ccc(Cl)cc1
inactive: outcome [1] | outcome [3] | outcome [6] | Potency [10] | Potency [11] | Potency [12] | Potency [13]

CCCCCCCCCCCCOS(=O)(=O)O
inactive: outcome [16] | outcome [17] | outcome [3] | outcome [5] | outcome [6] | max response [8] 6.26% [middle of 4 runs] | activity change % (negative = inhibition) [9] -2.2% | Potency [10] | Potency [12] | Potency [13] | Potency [14]
-1.31% [middle of 4 runs]: max response [4]
-7.08% [middle of 4 runs]: max response [7]

Cc1cccc(Nc2cc(Cl)nc(SCC(=O)O)n2)c1C
-6.52%: max response [7]
-6%: max response [4]
inactive: activation [19] 4.07% | outcome [16] | outcome [17] | outcome [5] | max response [8] -6.08% | activity change % (negative = inhibition) [9] -2.88% | Potency [10] | Potency [11] | Potency [12] | Potency [13]

Nc1ccc(S(=O)(=O)Nc2nccs2)cc1
inactive: outcome [16] | outcome [3] | outcome [5] | max response [8] 19.3% | Potency [10] | Potency [11] | Potency [12] | Potency [13]
-9.52%: max response [7]
11.3%: max response [4]

CC12CCC(CC1)C(C)(C)O2
-11.5%: max response [4]
-6.73%: max response [7]
-10.6%: max response [2]
inactive: outcome [1] | outcome [16] | outcome [17] | outcome [3] | outcome [5] | max response [8] 10.3% | activity change % (negative = inhibition) [9] 18.1% | Potency [10] | Potency [11] | Potency [12] | Potency [13]

CCCc1c(OCCCCc2nn[nH]n2)ccc(C(C)=O)c1O
22.4%: max response [7]
inactive: outcome [1] | outcome [6] | max response [8] 3.05% | Potency [10] | Potency [14]

Cc1c(O)cccc1C(=O)N[C@@H](CSc1ccccc1)[C@H](O)CN1C[C@H]2CCCC[C@H]2C[C@H]1C(=O)NC(C)(C)C
inactive: outcome [3] | Potency [10] | Potency [11] | Potency [12]
active: Potency [13] 8.09 µM

Oc1cccc(O)c1
-5.21%: max response [7]
-9.49%: max response [4]
inactive: outcome [16] | outcome [17] | outcome [3] | outcome [5] | outcome [6] | max response [8] 1.73% | Potency [10] | Potency [11] | Potency [12] | Potency [13] | Potency [14]
15.8%: max response [2]

Cc1cc2nc3c(=O)[nH]c(=O)nc-3n(C[C@H](O)[C@H](O)[C@H](O)CO)c2cc1C
inactive: activity change % (negative = inhibition) [9] -25%

CC(O)CN(CCN(CC(C)O)CC(C)O)CC(C)O (stereo unspecified)
-7.75%: max response [7]
inactive: outcome [1] | outcome [16] | outcome [17] | outcome [3] | max response [8] -14.1% | Potency [10] | Potency [11] | Potency [12] | Potency [13]
30%: max response [2]

COc1ccc(Cl)cc1C(=O)NCCc1ccc(S(=O)(=O)NC(=O)NC2CCCCC2)cc1
15.3%: max response [7]
inactive: outcome [1] | outcome [16] | outcome [6] | max response [8] -9.84% | activity change % (negative = inhibition) [9] 12.2% | Potency [11] | Potency [12] | Potency [14] | Potency [18] | outcome [15]

O=C1NS(=O)(=O)c2ccccc21
2.93%: max response [2]
inactive: outcome [16] | Potency [10] | Potency [11] | Potency [12] | Potency [13]

C[C@]12CC[C@@H]3c4ccc(O)cc4CC[C@H]3[C@@H]1CCC2=O
5.7%: max response [4]
4.88%: max response [7]
inactive: outcome [1] | outcome [5] | outcome [6] | max response [8] -13% | activity change % (negative = inhibition) [9] 17.6% | Potency [10] | Potency [18] | outcome [15]

COC(=O)C1=C(C)NC(C)=C(C(=O)OC)C1c1ccccc1[N+](=O)[O-]
inactive: outcome [3] | outcome [6] | max response [8] 23.4% | activity change % (negative = inhibition) [9] -6% | Potency [11] | Potency [12] | Potency [14]
8.81%: max response [7]

CCCCC(CC)COC(=O)c1ccccc1O (stereo unspecified)
-3.04%: max response [7]
inactive: outcome [16] | outcome [17] | outcome [3] | outcome [5] | outcome [6] | max response [8] 6.6% | activity change % (negative = inhibition) [9] 12.6% | Potency [10] | Potency [11] | Potency [12]
-12.2%: max response [4]
-34.6%: max response [2]

CC1(C)[C@@H]2CC[C@@]1(C)C(=O)C2
5.89%: max response [2]
-8.55%: max response [4]
active: Potency [13] 2.56 µM | Potency [14] 9.99 µM
inactive: outcome [3] | outcome [5] | outcome [6] | max response [8] 2.47% | activity change % (negative = inhibition) [9] -4.32% | Potency [10] | Potency [11] | Potency [12]
1.15%: max response [7]

COc1ccc2cc1Oc1ccc(cc1)C[C@H]1c3c(cc4c(c3Oc3cc5c(cc3OC)CCN(C)[C@@H]5C2)OCO4)CCN1C
active: Potency [10] 14.1 µM
